Results: PMC7862700, “An all-to-all approach to the identification of sequence-specific readers for epigenetic DNA modifications on cytosine”

Key:
Assay in all cases: DAPPL (digital affinity profiling via proximity ligation, sequencing); 10 mM Tris-HCl pH 7.5, 50 mM NaCl, 1 mM DTT, 4% glycerol, room temperature, 30 min; GST-TFs on glutathione beads, 16-mer random dsDNA library, 0.1% formaldehyde crosslink after washing; high values mean tight binding
FEV = target: T1, FEV (Homo sapiens, UniProt Q99581 1-238); details: protein: recombinant; tags: N-terminal GST; dsDNA, one strand shown
T1 sequence: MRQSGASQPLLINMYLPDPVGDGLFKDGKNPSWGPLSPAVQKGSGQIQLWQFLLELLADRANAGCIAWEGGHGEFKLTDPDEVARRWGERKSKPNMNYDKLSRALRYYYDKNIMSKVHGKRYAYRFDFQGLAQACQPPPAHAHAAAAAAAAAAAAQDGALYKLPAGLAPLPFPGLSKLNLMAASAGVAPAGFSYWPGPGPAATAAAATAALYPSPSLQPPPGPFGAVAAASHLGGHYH
Outline: (§1)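 Human transcription factors carrying a GST fusion were produced in yeast, bound to glutathione beads, tagged with DNA barcodes and pooled together with a tag-only sample. Each pool was held with 200 nmole of a random double-stranded 16-mer DNA library in Tris/NaCl/DTT/glycerol buffer for 30 min at room temperature, then washed, crosslinked in 0.1% formaldehyde, proximity-ligated with BsaI/T4 ligase (1 h, 37 °C), PCR-amplified and sequenced on an Illumina NextSeq500. Binding signal is the read frequency of each hexamer for a given factor divided by its frequency in the tag-only sample.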

ETV5 = ETV5 (Homo sapiens, UniProt P41161 1-510); details: protein: recombinant; tags: N-terminal GST; dsDNA, one strand shown
Chain of ETV5 (P41161 whole entry): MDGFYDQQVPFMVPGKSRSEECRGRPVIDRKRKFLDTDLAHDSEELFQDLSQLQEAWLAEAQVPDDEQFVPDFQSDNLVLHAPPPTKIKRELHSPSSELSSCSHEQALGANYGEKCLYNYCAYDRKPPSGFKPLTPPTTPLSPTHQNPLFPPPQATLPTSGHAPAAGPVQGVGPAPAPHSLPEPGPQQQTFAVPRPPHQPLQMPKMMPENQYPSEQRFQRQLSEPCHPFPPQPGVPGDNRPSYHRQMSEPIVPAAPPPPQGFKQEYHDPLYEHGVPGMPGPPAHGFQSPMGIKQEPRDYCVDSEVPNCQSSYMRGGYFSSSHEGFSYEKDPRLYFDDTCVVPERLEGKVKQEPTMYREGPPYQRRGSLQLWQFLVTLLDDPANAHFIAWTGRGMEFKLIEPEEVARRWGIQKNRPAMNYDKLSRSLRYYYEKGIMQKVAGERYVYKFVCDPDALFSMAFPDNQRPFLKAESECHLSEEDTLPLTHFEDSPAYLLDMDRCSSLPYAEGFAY
Outline: as §1

HSF1 = HSF1 (Homo sapiens, UniProt Q00613 1-529); details: protein: recombinant; tags: N-terminal GST; chain copies: 3; dsDNA, one strand shown
Chain of HSF1 (Q00613 whole entry): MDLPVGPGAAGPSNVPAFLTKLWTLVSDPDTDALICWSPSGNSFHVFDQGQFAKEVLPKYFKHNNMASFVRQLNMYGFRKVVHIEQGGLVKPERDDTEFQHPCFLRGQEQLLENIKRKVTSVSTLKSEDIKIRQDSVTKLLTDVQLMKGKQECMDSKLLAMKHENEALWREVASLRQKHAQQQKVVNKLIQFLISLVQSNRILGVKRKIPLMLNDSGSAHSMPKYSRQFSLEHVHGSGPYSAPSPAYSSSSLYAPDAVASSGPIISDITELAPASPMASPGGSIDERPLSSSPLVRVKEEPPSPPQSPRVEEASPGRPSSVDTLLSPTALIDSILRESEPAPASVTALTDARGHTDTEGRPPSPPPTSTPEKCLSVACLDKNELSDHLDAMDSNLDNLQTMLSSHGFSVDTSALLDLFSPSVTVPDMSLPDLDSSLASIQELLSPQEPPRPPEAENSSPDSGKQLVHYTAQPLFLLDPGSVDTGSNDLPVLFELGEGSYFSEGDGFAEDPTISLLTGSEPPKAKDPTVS
Outline: as §1

SPIC = target: T2, SPIC (Homo sapiens, UniProt Q8N5J4 1-248); details: protein: recombinant; tags: N-terminal GST; dsDNA, one strand shown
T2 sequence: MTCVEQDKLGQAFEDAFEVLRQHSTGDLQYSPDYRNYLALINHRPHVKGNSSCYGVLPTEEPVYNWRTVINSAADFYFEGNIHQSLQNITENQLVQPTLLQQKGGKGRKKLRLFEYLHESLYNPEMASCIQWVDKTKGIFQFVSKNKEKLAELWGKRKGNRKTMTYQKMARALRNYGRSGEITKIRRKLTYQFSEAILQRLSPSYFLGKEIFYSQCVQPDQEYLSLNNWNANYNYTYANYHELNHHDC
Outline: as §1

ELF4 = ELF4 (Homo sapiens, UniProt Q99607 1-663); details: protein: recombinant; tags: N-terminal GST; dsDNA, one strand shown
Chain of ELF4 (Q99607 whole entry): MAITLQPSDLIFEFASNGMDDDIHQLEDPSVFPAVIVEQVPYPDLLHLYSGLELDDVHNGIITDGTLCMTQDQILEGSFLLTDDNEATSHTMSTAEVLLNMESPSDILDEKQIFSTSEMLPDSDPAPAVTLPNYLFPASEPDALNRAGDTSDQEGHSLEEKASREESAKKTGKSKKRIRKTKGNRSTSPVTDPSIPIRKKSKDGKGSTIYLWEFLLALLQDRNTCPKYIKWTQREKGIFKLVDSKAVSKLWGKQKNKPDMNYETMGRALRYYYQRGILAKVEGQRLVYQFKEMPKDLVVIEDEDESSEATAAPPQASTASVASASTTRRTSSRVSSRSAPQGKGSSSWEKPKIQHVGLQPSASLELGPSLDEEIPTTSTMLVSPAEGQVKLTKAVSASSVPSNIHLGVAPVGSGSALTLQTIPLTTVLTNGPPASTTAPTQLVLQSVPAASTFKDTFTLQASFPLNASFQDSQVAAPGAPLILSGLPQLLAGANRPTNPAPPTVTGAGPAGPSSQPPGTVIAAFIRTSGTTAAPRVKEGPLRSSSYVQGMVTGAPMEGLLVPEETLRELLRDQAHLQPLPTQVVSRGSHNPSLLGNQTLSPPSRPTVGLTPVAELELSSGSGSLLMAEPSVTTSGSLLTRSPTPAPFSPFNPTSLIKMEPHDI
Outline: as §1

ELK4 = target: T3, ELK4 (Homo sapiens, UniProt P28324-2 1-405); details: protein: recombinant; tags: N-terminal GST; dsDNA, one strand shown
T3 sequence: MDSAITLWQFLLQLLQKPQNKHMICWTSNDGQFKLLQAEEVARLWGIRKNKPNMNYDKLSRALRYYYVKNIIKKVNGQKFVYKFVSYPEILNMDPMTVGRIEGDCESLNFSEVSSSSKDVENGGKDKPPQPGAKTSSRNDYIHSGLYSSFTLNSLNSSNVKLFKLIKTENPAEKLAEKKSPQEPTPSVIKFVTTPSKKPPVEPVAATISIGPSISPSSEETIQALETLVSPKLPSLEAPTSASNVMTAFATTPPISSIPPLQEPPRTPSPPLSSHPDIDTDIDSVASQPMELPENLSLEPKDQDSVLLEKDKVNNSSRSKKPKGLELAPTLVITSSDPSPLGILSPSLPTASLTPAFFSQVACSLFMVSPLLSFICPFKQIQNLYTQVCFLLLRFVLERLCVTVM
Outline: as §1

ETV2 = target: T4, ETV2 (Homo sapiens, UniProt O00321 1-342); details: protein: recombinant; tags: N-terminal GST; dsDNA, one strand shown
T4 sequence: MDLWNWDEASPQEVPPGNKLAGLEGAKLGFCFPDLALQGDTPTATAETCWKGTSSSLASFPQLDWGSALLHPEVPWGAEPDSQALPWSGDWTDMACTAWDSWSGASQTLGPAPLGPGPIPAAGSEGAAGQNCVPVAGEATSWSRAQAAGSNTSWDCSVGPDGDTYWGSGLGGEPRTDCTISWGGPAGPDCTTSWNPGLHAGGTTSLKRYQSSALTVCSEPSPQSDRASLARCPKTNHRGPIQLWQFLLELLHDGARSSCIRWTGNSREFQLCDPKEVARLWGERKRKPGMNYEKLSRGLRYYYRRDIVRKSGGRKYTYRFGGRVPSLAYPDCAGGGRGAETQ
Outline: as §1

ELF3 = target: T5, ELF3 (Homo sapiens, UniProt P78545 1-371); details: protein: recombinant; tags: N-terminal GST; dsDNA, one strand shown
T5 sequence: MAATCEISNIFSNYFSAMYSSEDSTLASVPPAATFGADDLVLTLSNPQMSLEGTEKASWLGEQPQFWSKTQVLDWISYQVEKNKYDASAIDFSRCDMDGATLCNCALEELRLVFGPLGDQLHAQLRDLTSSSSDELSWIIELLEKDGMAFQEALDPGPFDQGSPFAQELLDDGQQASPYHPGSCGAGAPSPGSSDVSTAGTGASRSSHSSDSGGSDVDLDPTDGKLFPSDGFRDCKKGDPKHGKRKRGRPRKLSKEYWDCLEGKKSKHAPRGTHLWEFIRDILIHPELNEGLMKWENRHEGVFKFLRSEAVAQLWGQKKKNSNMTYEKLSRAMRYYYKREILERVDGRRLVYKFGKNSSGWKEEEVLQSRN
Outline: as §1

CRX = CRX (Homo sapiens, UniProt O43186 1-299); details: protein: recombinant; tags: N-terminal GST; dsDNA, one strand shown
Chain of CRX (O43186 whole entry): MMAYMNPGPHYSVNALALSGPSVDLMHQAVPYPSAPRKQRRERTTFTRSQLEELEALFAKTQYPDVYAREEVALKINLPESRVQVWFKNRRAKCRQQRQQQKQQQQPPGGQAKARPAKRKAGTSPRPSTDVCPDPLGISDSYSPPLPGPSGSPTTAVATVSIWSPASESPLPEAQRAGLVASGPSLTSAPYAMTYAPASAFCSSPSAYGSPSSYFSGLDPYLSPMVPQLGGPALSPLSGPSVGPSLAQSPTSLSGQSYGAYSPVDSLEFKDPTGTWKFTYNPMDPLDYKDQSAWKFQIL
Outline: as §1

ETV1 = ETV1 (Homo sapiens, UniProt P50549 1-477); details: protein: recombinant; tags: N-terminal GST; dsDNA, one strand shown
Chain of ETV1 (P50549 whole entry): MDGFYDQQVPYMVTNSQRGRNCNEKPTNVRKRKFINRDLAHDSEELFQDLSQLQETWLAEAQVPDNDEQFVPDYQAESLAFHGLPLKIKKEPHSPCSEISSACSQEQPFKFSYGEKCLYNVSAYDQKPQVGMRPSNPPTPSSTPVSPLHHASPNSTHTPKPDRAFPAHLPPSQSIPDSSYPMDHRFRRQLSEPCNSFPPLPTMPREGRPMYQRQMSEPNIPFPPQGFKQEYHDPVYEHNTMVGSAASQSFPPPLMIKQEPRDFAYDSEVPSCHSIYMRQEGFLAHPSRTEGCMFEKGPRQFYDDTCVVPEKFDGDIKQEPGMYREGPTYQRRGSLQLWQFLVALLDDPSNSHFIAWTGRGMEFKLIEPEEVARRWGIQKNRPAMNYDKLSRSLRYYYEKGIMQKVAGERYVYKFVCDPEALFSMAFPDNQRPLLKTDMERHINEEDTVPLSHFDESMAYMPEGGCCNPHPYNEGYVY
Outline: as §1

CTTGTG
binding signal (FEV): 1.39 fold enrichment (6-mer frequency, TF over GST control) | binding signal (ETV5): 1.51 fold enrichment (6-mer frequency, TF over GST control) | binding signal (HSF1): 1.25 fold enrichment (6-mer frequency, TF over GST control) | binding signal (SPIC): 1.45 fold enrichment (6-mer frequency, TF over GST control) | binding signal (ELF4): 1.59 fold enrichment (6-mer frequency, TF over GST control) | binding signal (ELK4): 1.26 fold enrichment (6-mer frequency, TF over GST control) | binding signal (ETV2): 1.44 fold enrichment (6-mer frequency, TF over GST control) | binding signal (ELF3): 1.5 fold enrichment (6-mer frequency, TF over GST control) | binding signal (CRX): 1.25 fold enrichment (6-mer frequency, TF over GST control) | binding signal (ETV1): 1.44 fold enrichment (6-mer frequency, TF over GST control)
